Laboratory results reported in PubChem BioAssay.
Active and inactive are the calls of the source. Unless noted, the rule behind the calls is not given here.

Columns and labels:
[1] = test system: Wnt5a (protein binding on small-molecule microarray); assay: small molecules binding Wnt5a protein – biophysical, small-molecule microarray, 635/667 nm fluorescence, primary screen (AID 1142); details: 635 nm fluorescence, higher = more signal;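 note: fluorescence read at 667 nm with signal to noise per printed feature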
[2] = ATP-based viability of Huh7 replicon cells – cell-based, CellTiter-Glo luminescence, basal, 48 h, cytotoxicity control for HCV replication inhibitor project, primary screen (AID 1143); details: higher = more signal, called active from +8 up or from −8 down;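 note: Huh7 hepatoma cells carrying a hepatitis C replication reporter with no stimulus; test concentration not given here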
[3] = Pseudomonas biofilm growth suppression – PAO1 strain, BacTiter-Glo luminescence, LB-PBS, primary screen (AID 1144); details: P. aeruginosa PAO1 biofilm, 12 h, higher = more signal
[4] = basal CRE-LacZ reporter activity in PC12 – cell-based, unstimulated, primary screen (AID 1145); details: no forskolin, luminescence, 4.5 h, higher = more signal, called active from +8 up or from −8 down
[5] = forskolin-driven CRE-LacZ activity in PC12 – cell-based, CRE-LacZ reporter, forskolin-stimulated, primary screen (AID 1146); details: luminescence, 4.5 h, higher = more signal, called active from +8 up or from −8 down;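 note: PC12 cells with 6xCRE LacZ reporter stimulated by forskolin 10 µM; beta-galactosidase reporter signal reflecting CREB driven transcription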
[6] = target: Streptavidin (Streptomyces avidinii) (UniProt P22629); assay: compounds binding control protein streptavidin – biophysical, small-molecule microarray, 635/667 nm fluorescence, artefact control for SMM compound annotation, primary screen (AID 1147); details: higher = more signal;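 note: signal reflects streptavidin binding to arrayed compounds as a control protein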
Streptavidin (Streptomyces avidinii), sequence (P22629 whole entry, looked up): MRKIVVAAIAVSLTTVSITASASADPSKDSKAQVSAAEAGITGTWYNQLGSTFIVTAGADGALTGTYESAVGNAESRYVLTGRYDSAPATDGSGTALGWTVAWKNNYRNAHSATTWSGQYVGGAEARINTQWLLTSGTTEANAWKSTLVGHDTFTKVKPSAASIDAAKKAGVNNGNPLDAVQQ

[7] = probe aInhba binding on compound microarray – biochemical, small-molecule microarray, 635/667 nm fluorescence, primary screen (AID 1148); details: higher = more signal;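 note: score merges 667nm spot fluorescence with signal-to-noise for antibody binding to printed compounds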
Torsin-1A (Homo sapiens) [8] = target: Torsin-1A (Homo sapiens) (UniProt O14656); assay: TOR1A wild-type binding on microarray – cell lysate, small-molecule microarray, lysate, 635/667 nm, primary screen (AID 1149); details: COS7 hTOR1A-WT lysate, 635 nm fluorescence, higher = more signal
Torsin-1A (Homo sapiens), sequence (O14656 whole entry, looked up): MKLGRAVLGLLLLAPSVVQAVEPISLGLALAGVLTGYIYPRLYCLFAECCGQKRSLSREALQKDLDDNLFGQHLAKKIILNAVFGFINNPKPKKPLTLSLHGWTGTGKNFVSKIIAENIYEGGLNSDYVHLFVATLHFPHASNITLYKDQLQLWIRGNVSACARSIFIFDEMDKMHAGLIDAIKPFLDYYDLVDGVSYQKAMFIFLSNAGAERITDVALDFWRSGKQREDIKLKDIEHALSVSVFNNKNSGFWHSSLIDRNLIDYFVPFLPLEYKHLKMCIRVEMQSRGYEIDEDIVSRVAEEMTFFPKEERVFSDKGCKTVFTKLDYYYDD

Torsin-1A (Homo sapiens) [9] = target: Torsin-1A (Homo sapiens) (UniProt O14656); assay: torsin A mutant lysate binding on microarrays – cell lysate, small-molecule microarray, COS7 lysate, 635/667 nm fluorescence, primary screen (AID 1150); details: COS7 hTOR1A mutant lysate, 635 nm fluorescence, higher = more signal;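 note: score pools 667 nm emission and signal to noise measuring lysate protein binding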
[10] = test system: Sonic hedgehog protein (Shh); assay: Sonic hedgehog microarray binding compounds – biochemical, small-molecule microarray, 635/667 nm fluorescence, primary screen (AID 1151); details: 635 nm fluorescence, higher = more signal;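 note: Shh protein binding to compounds spotted on small-molecule microarray slides; score combines spot fluorescence intensity with signal-to-noise across triplicate slides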
[11] = optical density shifts of acrAB sulA E. coli – strain DRC41, OD650, 48 h, E. coli filamentation inducer project, primary screen (AID 1152); details: higher = more signal, called active from +8 up or from −8 down;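 note: E. coli MC1000 strain DRC41 lacking acrAB efflux pump and sulA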
[12] = probe aLefty1 binding on compound microarray – biochemical, small-molecule microarray, 635/667 nm fluorescence, primary screen (AID 1153); details: higher = more signal;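 note: score merges spot fluorescence with signal-to-noise ratio from the scanned slide images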
[13] = plasmodial surface anion channel blockers, osmotic lysis – cell-based, P. falciparum Indochina, OD700, 1 h, primary screen (AID 1154); details: P. falciparum Indochina infected RBC osmotic lysis, higher = more signal, called active from +8 up or from −8 down
[14] = plasmodial surface anion channel blockers, osmotic lysis – cell-based, P. falciparum Indochina, OD700, 2 h, primary screen (AID 1155);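 note: lysis reports solute entry through the parasite surface anion channel PSAC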; details: P. falciparum Indochina infected erythrocytes, higher = more signal, called active from +8 up or from −8 down
[15] = changes in parasitized red cell lysis, either direction – P. falciparum Indochina, OD700, 3 h, PSAC antagonist project, primary screen (AID 1156); details: P. falciparum-infected erythrocytes, osmotic lysis, higher = more signal, called active from +8 up or from −8 down
[16] = plasmodial surface anion channel blockers, osmotic lysis – cell-based, P. falciparum Indochina, OD700, 18 h, primary screen (AID 1157); details: P. falciparum Indochina infected erythrocytes, osmotic lysis OD700, 18 h; higher = more signal, called active from +8 up or from −8 down
[17] = S6 kinase pathway phospho-S6 level changes – cell-based, A549, cytoblot, luminescence, serum-stimulated, primary screen (AID 1158); details: 5 h, higher = more signal;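 note: serum-stimulated A549 lung adenocarcinoma cells; signal is phosphorylated S6 detected by cytoblot immunostaining with HRP secondary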
[18] = target: NADPH oxidase 2 (Homo sapiens) (UniProt P04839); assay: compounds shifting NOX2 Amplex Red fluorescence – cell-based, HEK293-NOX2, PMA-stimulated, NOX inhibitor project, primary screen (AID 1159); details: 45 min, higher = more signal, called active from +8 up or from −8 down; note: test concentration not given here
NADPH oxidase 2 (Homo sapiens), sequence (P04839 whole entry, looked up): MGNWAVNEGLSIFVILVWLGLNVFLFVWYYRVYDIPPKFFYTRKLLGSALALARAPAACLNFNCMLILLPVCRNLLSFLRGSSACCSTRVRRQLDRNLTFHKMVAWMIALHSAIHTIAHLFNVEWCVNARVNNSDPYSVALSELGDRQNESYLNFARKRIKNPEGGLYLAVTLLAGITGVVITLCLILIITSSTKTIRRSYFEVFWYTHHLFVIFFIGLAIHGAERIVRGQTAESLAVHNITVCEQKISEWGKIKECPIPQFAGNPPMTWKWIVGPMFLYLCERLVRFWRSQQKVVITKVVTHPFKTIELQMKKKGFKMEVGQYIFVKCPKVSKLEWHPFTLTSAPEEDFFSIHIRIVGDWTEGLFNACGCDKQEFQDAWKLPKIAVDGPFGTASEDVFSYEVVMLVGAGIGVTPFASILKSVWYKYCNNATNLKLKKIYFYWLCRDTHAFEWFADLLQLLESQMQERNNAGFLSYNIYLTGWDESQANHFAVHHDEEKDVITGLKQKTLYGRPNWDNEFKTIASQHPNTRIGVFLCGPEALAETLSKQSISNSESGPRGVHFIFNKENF

[19] = target: NADPH oxidase 4 (Homo sapiens) (UniProt Q9NPH5); assay: compounds shifting NOX4 Amplex Red fluorescence – cell-based, HEK293-NOX4, tetracycline-induced, NOX inhibitor project, primary screen (AID 1160); details: HEK293-NOX4, Amplex Red H2O2 fluorescence, 45 min; higher = more signal, called active from +8 up or from −8 down
NADPH oxidase 4 (Homo sapiens), sequence (Q9NPH5 whole entry, looked up): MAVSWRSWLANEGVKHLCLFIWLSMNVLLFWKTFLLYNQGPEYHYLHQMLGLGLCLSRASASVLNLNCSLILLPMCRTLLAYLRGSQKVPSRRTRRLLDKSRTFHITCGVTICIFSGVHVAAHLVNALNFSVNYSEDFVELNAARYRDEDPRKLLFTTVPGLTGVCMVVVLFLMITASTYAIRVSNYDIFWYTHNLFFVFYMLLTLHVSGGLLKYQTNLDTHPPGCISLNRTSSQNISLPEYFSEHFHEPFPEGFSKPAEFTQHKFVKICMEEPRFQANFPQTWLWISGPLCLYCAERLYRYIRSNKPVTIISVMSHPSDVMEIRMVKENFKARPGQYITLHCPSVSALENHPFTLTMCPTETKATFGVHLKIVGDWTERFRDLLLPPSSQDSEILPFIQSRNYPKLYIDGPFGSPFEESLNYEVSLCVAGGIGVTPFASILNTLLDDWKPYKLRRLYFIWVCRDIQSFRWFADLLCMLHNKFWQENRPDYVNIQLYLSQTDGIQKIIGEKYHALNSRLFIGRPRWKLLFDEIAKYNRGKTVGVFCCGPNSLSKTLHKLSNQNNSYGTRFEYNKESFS

[20] = target: NADPH oxidase 5 (Homo sapiens) (UniProt Q96PH1); assay: compounds shifting NOX5 Amplex Red fluorescence – cell-based, HEK293-NOX5, NOX inhibitor project, primary screen (AID 1161); details: HEK293-NOX5, ionomycin, 45 min, higher = more signal
NADPH oxidase 5 (Homo sapiens), sequence (Q96PH1 whole entry, looked up): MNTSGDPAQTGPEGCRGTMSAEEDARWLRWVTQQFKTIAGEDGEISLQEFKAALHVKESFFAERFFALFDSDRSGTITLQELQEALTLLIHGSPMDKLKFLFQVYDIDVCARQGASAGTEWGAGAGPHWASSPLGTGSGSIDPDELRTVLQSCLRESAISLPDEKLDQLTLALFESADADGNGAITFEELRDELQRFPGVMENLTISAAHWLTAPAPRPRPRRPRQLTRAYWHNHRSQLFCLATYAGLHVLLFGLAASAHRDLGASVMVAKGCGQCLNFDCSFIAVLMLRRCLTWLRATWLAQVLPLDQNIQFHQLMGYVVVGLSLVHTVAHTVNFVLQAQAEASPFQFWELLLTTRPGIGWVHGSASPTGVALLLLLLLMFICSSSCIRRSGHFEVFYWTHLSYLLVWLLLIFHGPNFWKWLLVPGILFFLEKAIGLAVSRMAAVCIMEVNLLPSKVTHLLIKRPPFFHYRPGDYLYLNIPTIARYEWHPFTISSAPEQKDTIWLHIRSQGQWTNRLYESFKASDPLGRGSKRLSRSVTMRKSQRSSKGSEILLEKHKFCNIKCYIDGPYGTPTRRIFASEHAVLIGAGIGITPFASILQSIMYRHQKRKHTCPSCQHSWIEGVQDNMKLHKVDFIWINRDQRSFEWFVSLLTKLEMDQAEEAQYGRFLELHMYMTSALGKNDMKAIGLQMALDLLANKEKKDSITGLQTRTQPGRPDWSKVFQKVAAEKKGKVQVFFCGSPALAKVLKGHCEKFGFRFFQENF

SMILES | composite z-score [1] | z-score [2] | z-score [3] | z-score [4] | z-score [5] | composite z-score [6] | composite z-score [7] | composite z-score (Torsin-1A (Homo sapiens) [8]) | composite z-score (Torsin-1A (Homo sapiens) [9]) | composite z-score [10] | z-score [11] | composite z-score [12] | z-score [13] | z-score [14] | z-score [15] | z-score [16] | z-score [17] | z-score [18] | z-score [19] | z-score [20]
CC(C)C(=C=CC[C@H](O)c1ccccc1OCCO)CCO | -0.0207 | -0.334 (inactive) | 0.00427 (inactive) | 2.14 (inactive) | 1.49 (inactive) | -0.366 | -0.101 | -0.0451 | 0.408 | 0.569 | -0.42 (inactive) | -0.0576 | 2.08 (inactive) | -0.0743 (inactive) | -0.163 (inactive) | 0.013 (inactive) | -0.2 | -0.353 (inactive) | 0.323 (inactive) | -0.738
CC(c1ccccc1)C(O)C1C=CC2C(=O)N(Cc3ccccc3)C(=O)C2N1n1cnnc1 (stereo not given) | 0.0618 | -0.0357 (inactive) | 0.144 (inactive) | -0.172 (inactive) | 0.945 (inactive) | 0.705 | -0.145 | 0.327 | 0.358 | -0.506 | -2.13 (inactive) | -0.13 | 1.78 (inactive) | 0.975 (inactive) | 0.0175 (inactive) | 0.929 (inactive) | -0.396 | -0.217 (inactive) | -1.09 (inactive) | -1.02
COc1c(C)cc(-c2cc3c(c(-c4ccccc4)n2)[Si](C(C)C)(C(C)C)O[C@H]3c2ccccc2)cc1C | -0.0797 | 0.393 (inactive) | -0.0188 (inactive) | -0.244 (inactive) | -0.0226 (inactive) | -0.0096 | -0.119 | -0.381 | -0.22 | 0.618 | -1.11 (inactive) | 0.176 | 0.481 (inactive) | -0.129 (inactive) | -0.561 (inactive) | 0.284 (inactive) | 0.291 | -1.36 (inactive) | 0.788 (inactive) | -0.334
CC(C)[Si]1(C(C)C)O[C@@H](c2ccccc2)c2cc(-c3ccc(-c4ccc(Cl)c(Cl)c4)o3)nc(CCc3ccccc3)c21 | -0.306 | -1.03 (inactive) | 0.251 (inactive) | 0.367 (inactive) | 1.52 (inactive) | -0.549 | -0.204 | -0.555 | -0.181 | -0.74 | -0.792 (inactive) | -0.0428 | 3.36 (inactive) | 0.652 (inactive) | -0.443 (inactive) | -0.0811 (inactive) | -0.507 | 0.903 (inactive) | 0.928 (inactive) | 0.44
